Source: PubChem BioAssay
HT1080-NT tox: kills 2HG-producing HT-1080-NT fibrosarcoma cells; Potency, µM (highest dose often 46.1 µM), usual class: cytotoxic; 360,000 tested, 1.6% active; HT-1080-NT fibrosarcoma viability, CellTiter-Glo ATP luminescence, 48 h;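 further: NT is the 2HG producing partner of a matched IDH1 knockdown line; nearly all actives have a fitted effect of over 55% in size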
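Toxicity toward the 2HG-producing NT line was scored as %Activity, normalised to DMSO and no-cell wells, from CellTiter-Glo luminescence after 48 hours' treatment.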
DT40 TDP1 no CPT: qHTS for Inhibitors of human tyrosyl-DNA phosphodiesterase 1 (TDP1): qHTS in cells in absence of CPT; 420,000 tested, 15% active; DT40 Tdp1-/- hTDP1 cells, no CPT, ATP luminescence, 48 h; Potency, µM (doses to about 46.2 µM), hits mostly inhibitors; further: nearly all actives have a fitted effect of over 55% in size
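Growth kinetics read by CellTiter-Glo luminescence after ≥48 hr at 37 °C. Cells: DT40 Tdp1-/- stably carrying human TDP1, 400 per well, compound exposure in the absence of CPT (DMSO vehicle).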
KB-3-1 cytotox: KB-3-1 parental cell cytotoxicity; 400,000 tested, 1.4% active; KB-3-1 viability, CellTiter-Glo ATP luminescence, 72 h; Potency, µM (highest dose often 46.1 µM), usual class: cytotoxic; AID 1347075; further: nearly all actives have a fitted effect of over 60% in size
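Parental KB-3-1 viability, qHTS format: 72 h compound exposure, 37 °C; CellTiter-Glo; media-only wells and DMSO plates as controls; concentration-effect fits on corrected data.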
TDP1 cell CPT: DT40-hTDP1 cell growth loss with CPT; chicken DT40 Tdp1-/-;hTDP1 cells + 20 nM CPT, ATP luminescence, 48 h; 420,000 tested, 12% active; Potency, µM (series often up to 46.2 µM), usual class: inhibitors; further: nearly all actives have a fitted effect of over 55% in size
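Chicken DT40 Tdp1-/- cells complemented with human TDP1, 400 cells/well, exposed to compounds plus 20 nM camptothecin for at least 48 h at 37 C; viability read as ATP content by CellTiter-Glo luminescence.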
HT1080 IDH1KD tx: kills HT-1080 cells with IDH1 knockdown | HT-1080 IDH1 knockdown viability, ATP luminescence, 48 h | Potency, µM (series often up to 46.1 µM), usual class: cytotoxic | 360,000 tested, 2% active | AID 686971
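Knockdown cells (IDH1KD HT-1080) received compounds 2 h after plating at 750 cells/well and were kept 48 h at 37 °C in 5% FBS RPMI. A CellTiter-Glo luminescence read gave % activity for curve fitting.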
KB-V1 cytotox: KB-V1 MDR subline cytotoxicity; KB-V1 MDR cells viability, CellTiter-Glo, 72 h; Potency, µM (top dose mostly 46.1 µM), most hits filed as cytotoxic; 400,000 tested, 3.4% active; further: nearly all actives have a fitted effect of over 60% in size
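KB-V1 MDR subline cells in DMEM (phenol-red free, 10% FBS) exposed to compounds in qHTS concentration series for 72 h at 37 degrees C. Viability read by CellTiter-Glo luminescence; concentration-effect curves fitted after normalization and correction.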
A number is an active result; n = inactive; u = inconclusive; x = no result given; ! = a repeat was not active. A selection: hits, their analogues and other compounds. The true share with any hit is near 19%. The call rests on the fitted dose curve; in most records, active means well fitted curve in the direction sought with a large enough effect; inconclusive means small, poorly fitted or top-dose-only effect, or another doubt; inactive means no such curve, though single readings can be large; an effect the other way counts as inactive or inconclusive.

SMILES | HT1080-NT tox | DT40 TDP1 no CPT | KB-3-1 cytotox | TDP1 cell CPT | HT1080 IDH1KD tx | KB-V1 cytotox
CCCn1c(=O)c(C(=O)NCCc2ccccc2)c(O)c2ccccc21 | n | u | u | 13µM | n | u
CCc1nc(SCC(=O)Nc2ccccc2OC)c2c(C)c(C)sc2n1 | n | 21µM | n | u | n | 9.2µM
CC1(C)Cc2c(sc(NC(=O)COc3cccc4ccccc34)c2C#N)C(C)(C)N1 | 9.2µM | 13µM | u | 10µM | 15µM | n
Cc1ccc(NC(=O)CN2C(=O)NC3(CCCCC3)C2=O)cc1S(=O)(=O)N1CCOCC1 | n | u | n | n | u | n
Cc1nc2ccc(C(=O)Nc3ccc4c(c3)OCC(=O)N4)cn2c1N(C)C(=O)CCc1ccccc1 | n | 18µM | n | u | n | n
CCOC(=O)c1ccc(NC(=O)COc2cc(=O)n(CC)c3ccccc23)cc1 | n | n | n | n | n | n
N#Cc1ccc(OCC(=O)N2CCN(S(=O)(=O)c3ccc(Cl)s3)CC2)cc1 | n | u | n | 16µM | n | n
Cc1cc(S(=O)(=O)Nc2ccc(-c3ccc(N4CCCCC4)nn3)cc2)c(C)cc1Cl | x | u | n | 13µM | x | u
Cc1cc(C)cc(NC(=O)C2CCN(C(=O)c3cnn(-c4ccccc4)c3-n3cccc3)CC2)c1 | x | 15µM | n | 18µM | x | n
NC(=S)N/N=C/c1ccc(/C=N/NC(N)=S)cc1 | n | n | n | u | n | n
Cc1ccc(CNC(=O)COC(=O)Cc2ccc(-c3ccccc3)cc2)cc1 | n | u | n | u | n | u
CCN(CC)c1ccc(NC(=O)c2cccc(F)c2)c(C)c1 | u | 3.3µM | 5.8µM | 4.6µM | 16µM | u
Cc1nc(N)nc(N(C)c2ccccc2)c1Br | u | u | n | u | u | u
C=CCn1c(=O)c2ccc(C(=O)NCc3ccccc3)cc2n(Cc2cccc(Cl)c2)c1=O | n | 13µM | u | u | n | n
O=C(CCCOc1ccccc1)N1CCN(C(=O)c2ccco2)CC1 | n | n | n | n | n | u
Cc1cccc(CN2CCC(C(=O)Nc3cccc(-c4cccc(F)c4)c3)CC2)n1 | u | 2.9µM | n | 8.2µM | u | n
Cc1ccsc1/C=N/NC(=O)Cc1ccc(Cl)cc1 | n | u | n | u | n | n
O=C(N=C1SC2CS(=O)(=O)CC2N1c1cc(Cl)ccc1Cl)C1CCCO1 (centres undefined) | n | n | n | n | n | n
Cc1c(C(=O)Nc2ccc(Nc3ccccc3)cc2)cccc1[N+](=O)[O-] | n | 8.2µM | n | 9.2µM | n | n
CCC(C)C1=CC(=Nc2c(C)n(C)n(-c3ccccc3)c2=O)C=C(C(C)CC)C1=O (centres undefined) | n | u | n | u | n | n
NC(=O)CSc1ccc(-c2ccc(F)cc2)nn1 | n | n | n | n | n | n
COc1cccc(N(C)C(=S)Oc2ccc3c(c2)CCCC3)n1 | x | n | x | u | x | x
CC(=O)c1ccc(N2CCN(C(=O)c3nn(C)c4c3CS(=O)(=O)c3ccccc3-4)CC2)cc1 | n | u | n | u | n | n
COc1ccc(C(CC(=O)Nc2ccccn2)N2Cc3ccccc3C2=O)cc1OC (centres undefined) | n | n | n | n | n | n
CCOC1=C2[C@@H](CN(S(=O)(=O)c3ccc(C)cc3)[C@H]2c2ccccc2Cl)[C@H]2C(=O)N(Cc3ccccc3)C(=O)[C@H]2C1 | n | 15µM | n | 18µM | n | n
SMILES | HT1080-NT tox | DT40 TDP1 no CPT | KB-3-1 cytotox | TDP1 cell CPT | HT1080 IDH1KD tx | KB-V1 cytotox
COc1cc(CN(C)c2ncnc3sccc23)ccc1OC(F)F | n | 12µM | u | 16µM | n | 8.2µM
COc1cc(/C=N/NC(=O)CC#N)ccc1Oc1nc(Cl)ncc1F | n | u | n | n | n | n
CCCNC(=O)c1cc(C2CCCCN2C(=O)c2ccc3c(c2)CCO3)on1 (centres undefined) | n | n | n | n | n | n
CC(C)Cn1c(N)c(C(=O)COC(=O)C2CCCCC2)c(=O)n(C)c1=O | n | 18µM | n | 16µM | n | n
COc1cc(/C=N/NC(=O)c2cc(-c3ccccc3)nc3ccccc23)ccc1O | n | u | n | u | u | n
CN(C)c1ccc(/C=C/c2cc3ccccc3cn2)cc1 | x | 0.45µM | 1.5µM | 0.45µM | x | n
Cc1cccc(NC(=O)C2CCCN(S(=O)(=O)c3c(C)nn(C)c3C)C2)c1 (centres undefined) | n | u | n | u | n | n
COC(=O)c1cn(NC(=O)c2cc([N+](=O)[O-])ccc2F)c(=O)c2ccccc12 | u | 4.6µM | u | 3.3µM | 9.2µM | 12µM
CCOc1ccccc1N1CCN(C(=O)CCCN2C(=O)c3cccc4cccc(c34)C2=O)CC1 | n | 21µM | n | 21µM | n | u
COc1ccccc1CN(Cc1nc2ccccc2c(=O)[nH]1)S(=O)(=O)c1ccc2ccccc2c1 | u | 5.6µM | n | 3.7µM | 6.3µM | 13µM
CCS(=O)(=O)N1CCc2cc(C(=O)Nc3cc([N+](=O)[O-])ccc3C)ccc21 | x | n | n | u | x | n
O=C(CCC(=O)Nc1ccc(Cl)cc1Cl)N/N=C/c1ccc([N+](=O)[O-])o1 | u | 2.9µM | u | 2.6µM | u | u
O=C(NCCN1CCC(n2c(=O)[nH]c3ccccc32)CC1)c1ccccc1Cl | n | u | n | u | n | u
COc1ccc(-c2csc(NC(=O)c3ccco3)n2)cc1 | n | n | n | n | n | n
COc1ccc(CCN2C(=O)NC(NS(=O)(=O)c3ccc(NC(C)=O)cc3)(C(F)(F)F)C2=O)cc1OC (centres undefined) | n | n | n | n | n | n
Cc1cccc(/C=N/NC(=O)c2ccc(F)cc2)n1 | n | u | n | u | n | n
CCOC(=O)N1CCN(S(=O)(=O)N2CCCC(C(=O)NCCc3ccc(OC)c(OC)c3)C2)CC1 (centres undefined) | n | n | n | n | n | n
CC1C(=O)N(Cc2cn(Cc3ccco3)nn2)CCS(=O)(=O)N1Cc1ccc(-c2ccccc2C(F)(F)F)cc1 (centres undefined) | u | u | n | u | u | n
O=C(Cn1c(=O)n(-c2ccccc2Cl)c(=O)c2sc3ccccc3c21)NC1CCCC1 | x | n | n | n | x | n
COc1ccc(CN2C(=O)C(CC(=O)NC3CC3)CC(C(=O)N(C)C)=C2C)cc1 (centres undefined) | n | n | n | n | n | n
